Reference: PubChem BioAssay (NCI)
About 83,000 compounds went through this panel and 20% of them were active in at least one assay; those are over-represented in the sample as a whole.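 A percent growth of 40 corresponds to 60% growth inhibition; 0 means no net growth; -100 means all cells died. Active threshold: below 10.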 A number with no mark means an inactive call. Activity calls are given as the source filed them.

tested on: HL-60(TB) leukemia; experiment: NCI-60 one-dose screen, 48 h (100 = growth as untreated, 0 = no growth, -100 = all killed); settings: 10 µM unless noted

SMILES | growth
O=S(=O)(NCCCNc1nccc(-c2c(-c3ccc(O)cc3)nc3sccn23)n1)c1ccc(F)cc1 | -32.3% (active)
c1ccc(-c2[nH]c3ccccc3c2-c2ccccc2)cc1 | 78.7%
CC1CCC(C(C)C)C(NNC(N)=O)C1 (stereo not given) | 108%
CCOc1ccc(NC(=O)Nc2ccc(OCC)cc2)cc1 | 96.7%
CCCCCOc1ccc(C(=O)/C(Br)=C/C(=O)O)cc1 | 69.3%
COc1cc(/C=C2\CCCC3=C2N=C2SC(C)=CN2C3c2cc(OC)c(OC)c(OC)c2)cc(OC)c1OC (stereo not given) | -11.9% (active)
CC(C)n1c(/C=C/[C@@H](O)C[C@@H](O)CC(=O)O)c(-c2ccc(F)cc2)c2ccccc21 | 91.4%
O=C(Nc1ncc(Cc2ccccc2)s1)c1cc(-c2ccccc2)nc2ccccc12 | 99.2%
COc1ccc(-c2cc(-c3ccccc3)nc(NCCNc3ccnc4cc(Cl)ccc34)n2)cc1 | -58.7% (active)
COc1ccc(/C(C)=C(/c2ccc(OCCCN(C)C)cc2)c2ccc(OC(=O)c3ccccc3)cc2)cc1 | 62.8%
CCN(CC)CCN1C(=O)c2c(c(C)c3c(oc4ccc(O)cc43)c2C)C1=O | -6.29% (active)
COc1ccc(CCN(CC(=O)N(CC(N)=O)C2CCC[C@@H]2OCc2ccccc2)C(=O)CN(C(=O)CN(CCc2ccc(Cl)cc2)C(=O)CN(C(=O)CN(C)Cc2ccccc2F)[C@H](C)C2CCCCC2)[C@H](C)C2CCCCC2)cc1OC (stereo not given in full) | -24.4% (active)
N#C/C(=C\c1ccc(-c2cccc(C(F)(F)F)c2)o1)c1ccccc1 | 96.2%
COc1ccc(C(=O)/C=C/c2cc3c(c(OC)c2)OCC(=O)N3)cc1 | 6.81% (active)
OCC(O)COc1ccc(Cl)cc1Cl (stereo not given) | 103%
CC[N+](CC)(CCOCCOCC[N+](CC)(CC)Cc1ccc([N+](=O)[O-])cc1)Cc1ccc([N+](=O)[O-])cc1 | 93.4%
CCN(CC)CCCCCCCNc1cc(OC)cc2c(C)ccnc12 | 56.2%
CCCCNC(=O)Oc1ccc(/C(=C(/C)Cc2ccc(OC)cc2)c2ccc(OCCN3CCCC3)cc2)cc1 | 43.9%
COc1cc(NC(C)CCCNC(=O)CCC(=O)NCCCNCCCCCCCCCCNCCCNC(=O)CCC(=O)NCCCC(C)Nc2cc(OC)cc3cccnc23)c2ncccc2c1 (stereo not given) | 58.2% [8 µM]
O=C1C=CC2(O)OC(c3ccccc3)CC(=O)C2=C1O (stereo not given) | 50.5%

SMILES | growth
COc1cc(/C=C/C(=O)c2c(-c3ccc(F)cc3)nc3sc(C)nn23)cc(OC)c1OC | 12%
C#C[C@]1(O)CC[C@H]2[C@@H]3CC=C4c5sc(Nc6ccccc6)nc5CC[C@]4(C)[C@H]3CC[C@@]21C | 7.59% (active)
CC(=O)c1ccc(Nc2nc(Cl)nc(Oc3c(Cl)cccc3Cl)n2)cc1 | 97.8%
N#CCCCCCn1c2ccccc2c2c3c(c4c5ccccc5[nH]c4c21)C(=O)N(O)C3=O | -46% (active)
CCC(C)C(N)C(=O)NC(CC(N)=O)C(=O)NC(CC(C)C)C(=O)NC(CCCCN)C(=O)NC(C)C(=O)NC(CC(C)C)C(=O)NC(C)C(=O)NC(C)C(=O)NC(CC(C)C)C(=O)NC(C)C(=O)NC(CCCCN)C(=O)NC(CCCCN)C(=O)NC(C(=O)NC(CC(C)C)C(N)=O)C(C)CC (stereo not given) | 56.1%
FCc1ncc(-c2ccc(C(F)(F)F)cc2)c(NC2CCCCCC2)n1 | -25.6% [100 µM] (active)
Nc1nc2c(c(=O)[nH]1)C1(C(=O)Nc3ccccc31)c1c(nc(N)[nH]c1=O)N2 | 108%
CCOC(=O)[C@H](CSSc1ncnc2cc[nH]c12)NC(=O)[C@@H](C)c1ccc2cc(OC)ccc2c1 | 7.65% (active)
CC(C)N(CCOc1ccc(-c2nc3sccn3c2-c2ccnc(S(C)(=O)=O)n2)cc1)C(C)C | 85.8%
CCCCCCc1nc2c(c(C)nn2-c2ccccc2)c2c1CCCCC2 | 108%
COC(=O)/C=C1/SC(=Nc2ccc([N+](=O)[O-])cc2)N(CCc2c[nH]c3ccc(O)cc23)C1=O | 32.2%
O=C(Cc1ccccc1)C(F)(F)F | 95%
N#C/C(=C\c1ccc(-c2ccccc2)o1)c1nc(-c2ccco2)cs1 | 99.3%
O=C1/C(=C\c2cn(-c3nc(N4CCOCC4)nc(N4CCOCC4)n3)c3ccccc23)c2ccccc2N1c1c(Cl)cccc1Cl | 64.7%
CSc1nc2c(c(=O)n1C)CN(Cc1ccccc1)C(=O)CN2 | 84.9%
O=C1/C(=C/c2ccc(O)cc2)CSc2ccc(Cl)cc21 | 22.7%
CCCCC(=O)c1ccc(OC)cc1 | 92.6%
CCc1nnc(CNc2ccc(Cl)cc2)o1 | 92%
O=C(Nc1ncc(Cc2ccccc2)s1)c1ccc2c(c1)OCCCO2 | 11.8%
COc1ccc(-c2cc(Nc3ccnc(N4CCOCC4)n3)on2)cc1 | -29.9% (active)
